Assay [1] is described as follows: qHTS Assay for Identification of Small Molecule Agonists for Hypoxia Response Element Signaling Pathway (AID 914; active = well fitted activation curve with a large enough effect in the signal ratio, with a control signal flat, not every such curve was filed as active; the % refers to the signal ratio; note: potency is the fitted concentration of half-maximal effect; for activation: % of control where 0% means no effect). The conditions noted are these: ME-180 (cervical carcinoma) HRE-bla reporter, beta-lactamase ratio, CoCl2, 17 h; activation: stronger effect = higher value. The procedure, abridged: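 In Opti-MEM containing 0.5% dialyzed FBS and 10 mM HEPES, ME-180 HRE-bla cells received a compound titration and EC50 CoCl2. They were incubated 17 hours, then CCF4-loaded 2.5 hours at room temperature before ratio reading.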
A general note: Quantitative high-throughput screening tests each substance at several concentrations.

A short description of assay [2]: S16 Schwann cell viability assay (CellTiter-Glo assay) (AID 624031).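 Note: native untransfected S16 rat Schwann cells; plate controls were DMSO-treated cells for no effect and cell-free wells for full effect; nearly all actives have a fitted effect of over 70% in size.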 Put shortly: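 Rat S16 Schwann cells without reporter constructs received compound or DMSO for 24 h at 37 °C under 5% CO2. Cellular ATP was then quantified by CellTiter-Glo luminescence, with vehicle wells defined as 0% activity and cell-free wells as reference.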
For orientation: Cellular ATP, detected with luciferase, serves as a proxy for viable cell number.

Assay [3] in a line: S16 Schwann cell PMP22 intronic element firefly luciferase assay (AID 624032). Note: nearly all actives have a fitted effect of over 30% in size. Note: potency is the fitted concentration of half-maximal effect. Put shortly:
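Rat S16 Schwann cells stably carrying firefly luciferase driven by a PMP22 intronic element, in 10% FBS, treated 24 h at 37 C. ONE-Glo luminescence normalized to PTC124 control and DMSO (0%); curves classed by r2, magnitude and activity.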

Assay [4] in a line: S16 Schwann cell PMP22 intronic element beta-lactamase assay (AID 624044; calls by dose curve;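 note: 0% = DMSO and -100% = potassium clavulanate positive control; nearly all actives have a fitted effect of over 15% in size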). Put shortly:
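Rat S16 Schwann cells with beta-Lac driven by a PMP22 intronic element, compound-treated 24 h at 37 °C. LiveBLAzer FRET B/G read: 460 nm normalized to potassium clavulanate vs DMSO; 535 nm FRET as viability; concentration-effect curves classified.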

Assay [5] has as its system 7G8. The assay can be described thus: qHTS profiling for inhibitors of Plasmodium falciparum proliferation (AID 504749). Note: nearly all actives have a fitted effect of over 60% in size. Note: potency is the fitted concentration of half-maximal effect. To be noted: P. falciparum in erythrocytes, SYBR Green DNA, 72 h; series mostly up to 28.7 µM. Put shortly: (§1)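 Readout was DNA-dye fluorescence from lysed cultures, ex 485/em 535 nm. Parasitized red cells had grown 72 h with compound; data scaled between 0.29 uM artemisinin and DMSO wells and corrected using vehicle-only plates.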

The test system of assay [6] is AA1029. Described as above. The conditions noted are these: P. falciparum in erythrocytes, SYBR Green DNA, 72 h; series mostly up to 28.7 µM. The procedure, abridged: as §1
For assay [7], the system named is ATS95. Described as above. The conditions noted are these: P. falciparum in erythrocytes, SYBR Green DNA, 72 h; series mostly up to 28.7 µM. Put shortly:
as §1

In assay [8] the test system is CP191. The assay is described as above. To be noted: P. falciparum in erythrocytes, SYBR Green DNA, 72 h; series mostly up to 28.7 µM. The procedure, abridged:
as §1

Assay [9] has as its system CP217. The assay is described as above. The conditions noted are these: P. falciparum in erythrocytes, SYBR Green DNA, 72 h; series mostly up to 28.7 µM. The procedure, abridged: as §1
Assay [10] relates to CP247. The description is as above. The conditions noted are these: P. falciparum in erythrocytes, SYBR Green DNA, 72 h; series mostly up to 28.7 µM. The procedure, abridged:
as §1

Assay [11] concerns CP252. The assay is described as above. The conditions noted are these: P. falciparum in erythrocytes, SYBR Green DNA, 72 h; series mostly up to 28.7 µM. The procedure, abridged:
as §1

For assay [12], the system named is CP335. The description is as above. The conditions noted are these: P. falciparum in erythrocytes, SYBR Green DNA, 72 h; series mostly up to 28.7 µM. The procedure, abridged:
as §1

Assay [13] relates to Dd2. The description is as above. The conditions noted are these: P. falciparum in erythrocytes, SYBR Green DNA, 72 h; series mostly up to 28.7 µM. Put shortly:
as §1

Assay [14] deals with FAB9. Described as above. The conditions noted are these: P. falciparum in erythrocytes, SYBR Green DNA, 72 h; series mostly up to 28.7 µM. Put shortly:
as §1

The subject of assay [15] is JCK. The assay is described as above. The conditions noted are these: P. falciparum in erythrocytes, SYBR Green DNA, 72 h; series mostly up to 28.7 µM. The procedure, abridged: as §1
The subject of assay [16] is N140. The description is as above. To be noted: P. falciparum in erythrocytes, SYBR Green DNA, 72 h; series mostly up to 28.7 µM. Put shortly:
as §1

Assay [17] has as its system P93_24. Described as above. To be noted: P. falciparum in erythrocytes, SYBR Green DNA, 72 h; series mostly up to 28.7 µM. The procedure, abridged:
as §1

In assay [18] the test system is PAD. Described as above. To be noted: P. falciparum in erythrocytes, SYBR Green DNA, 72 h; series mostly up to 28.7 µM. Put shortly:
as §1

Assay [19] relates to PC26. The assay is described as above. To be noted: P. falciparum in erythrocytes, SYBR Green DNA, 72 h; series mostly up to 28.7 µM. Put shortly: as §1
Assay [20] concerns SC27B. The description is as above. To be noted: P. falciparum in erythrocytes, SYBR Green DNA, 72 h; series mostly up to 28.7 µM. Put shortly:
as §1

Inconclusive results are not listed. A number with no mark means an inactive call. Active and inactive are the calls of the source. Unless noted, calls come from the whole dose curve; as a rule, active = well fitted curve in the direction sought with a large enough effect; inconclusive = small, poorly fitted or top-dose-only effect, or another doubt; inactive = no such curve, though single readings can be large; an effect the other way counts as inactive or inconclusive.

Consider `Cc1sc2ccccc2[n+]1CCC(=O)O`, for which the activation in assay [1] is -2.73%.
Same read-out and setting: as for `C=C1CC[C@H](O)C/C1=C/C=C1\CCC[C@]2(C)[C@H]1CC[C@H]2[C@@H](C)CCCC(C)C`, the figure is -0.192%.
For the compound `C[C@@H]1C[C@H]2[C@H]3C[C@@H](F)C4=CC(=O)C=C[C@]4(C)[C@@]3(Cl)[C@@H](O)C[C@@]2(C)[C@@H]1C(=O)COC(=O)C(C)(C)C`, the Potency result in [2], in assay [3], in [6], in assay [7], in [8] and in [9] was “inactive” each time. For the same compound, the Potency result in assay [10], in assay [11], in [14], in assay [15], in assay [16] and in [17] was “inactive” in each case. For the same compound, the Potency entry in assay [18], in assay [19] and in assay [20] was “inactive” each time. Besides, the outcome in assay [4] was inactive. In addition, the Potency in assay [5] was 4.47 µM (active); in assay [12] it was 12 µM (active); in assay [13], 12.6 µM (active).
Regarding `CO/N=C(\C(=O)N[C@@H]1C(=O)N2C(C(=O)[O-])=C(C[N+]3(C)CCCC3)CS[C@@H]12)c1csc(N)n1`, the Potency result in assay [2], in [3], in assay [5], in assay [6], in [7] and in assay [8] was “inactive” in each case. For the same compound, the Potency result in [9], in [10], in assay [11], in [12], in [13] and in assay [14] was “inactive” in each case. Further, the Potency entry in assay [15], in assay [16], in assay [17], in [18], in [19] and in [20] was “inactive” in each case. Also, the compound was called inactive in assay [4].
Take `CCNc1ncc2nc(-c3ccccc3)c(=O)n(C3CC3)c2n1`: in assay [1], the Potency was 2.51 µM (active).
In the case of `COc1cc2nc(N(C)CCCNC(=O)[C@@H]3CCCO3)nc(N)c2cc1OC`, the Potency entry in assay [2], in [3], in assay [5], in assay [6], in assay [7] and in assay [8] was “inactive” each time. The Potency entry in [9], in assay [10], in assay [11], in assay [12], in [13] and in assay [14] was “inactive” throughout. For the same compound, the Potency entry in assay [15], in [16], in [17], in [18], in assay [19] and in assay [20] was “inactive” in each case. The outcome in assay [4] was inactive.
For `C[C@H]1C[C@@H]2[C@H]3CCC4=CC(=O)C=C[C@@]4(C)[C@@]3(Cl)[C@@H](O)C[C@]2(C)[C@]1(OC(=O)c1ccco1)C(=O)CCl`, the Potency result in [2], in assay [3] and in [11] was “inactive” in each case. Besides, the compound was classed as inactive in [4]. Further, the Potency was 1.78 µM (active) in assay [5]; 3.16 µM (active) in assay [6]; 3.16 µM (active) in assay [7]; 3.98 µM (active) in assay [9]; 5.73 µM (active) in assay [12]; 3.55 µM (active) in [13]. Further, the results for the Potency in [16], in assay [18] and in assay [19] were 3.55 µM (active), 3.98 µM (active) and 6.42 µM (active), respectively.
With `C=C(NC(=O)C(=C)NC(=O)c1csc(C2=N[C@@H]3c4csc(n4)[C@@H]4NC(=O)c5csc(n5)[C@@H]([C@](C)(O)[C@H](C)O)NC(=O)[C@@H]5CSC(=N5)/C(=C/C)NC(=O)[C@@H]([C@H](C)O)NC(=O)c5csc(n5)[C@]3(CC2)NC(=O)[C@@H](C)NC(=O)C(=C)NC(=O)[C@@H](C)NC(=O)[C@@H]([C@@H](C)CC)N[C@H]2C=Cc3c([C@H](C)O)cc(nc3[C@@H]2O)C(=O)O[C@H]4C)n1)C(N)=O`, the Potency result in [2], in assay [14], in assay [15] and in assay [20] was “inactive” in each case. The Potency in assay [3] is 8.7 µM (active); in assay [5], 3.16 µM (active); in assay [12], 2.28 µM (active); in assay [13], 1.12 µM (active); in assay [17] it was 1.78 µM (active).
As for `C(=C/c1ccccc1)/CN1CCN(C(c2ccccc2)c2ccccc2)CC1`, the call in [4] was inactive. Further, the Potency entry in [6], in assay [7], in [8], in assay [9], in [10] and in assay [11] was “inactive” throughout. Also, the Potency result in [14], in assay [15], in [16], in assay [17], in assay [18] and in assay [19] was “inactive” throughout. The Potency entry in assay [20] is “inactive”.
Turning to `OC[C@@H]1O[C@@H](n2cnc3c(NC4CCCCC4)ncnc32)[C@@H](O)[C@H]1O`, the activation in [1] is -22.9%.

The values are drawn from PubChem BioAssay (NCATS).
